Measurements published in PubChem BioAssay (EPA / NIEHS).
Activity calls are given as the source filed them. The calls were made as follows: active = hit-call score of the fitted dose curve at least 0.9, where 1 is the maximum; inactive = score below 0.9.

Assay: ATG_GRE_CIS: Attagene CIS-FACTORIAL HepG2 Assay for human Glucocorticoid Response Elements (GRE) (AID 2282947)
Details: HepG2 GRE cis-reporter, Attagene multiplex mRNA; actives raise or lower the signal
Method: ATG_CIS is a cell-based, multiplexed-readout assay that uses HepG2, a human liver cell line, with measurements taken at 24 hours after chemical dosing in a 24-well plate.ATG_GRE_CIS is one of 52 assay component(s) measured or calculated from the ATG_CIS assay. It is designed to make measurements of mRNA induction, a form of inducible reporter, as detected with fluorescence intensity signals by Reverse transcription polymerase chain reaction (RT-PCR) and Capillary electrophoresis technology.Data from the assay component ATG_GRE_CIS was analyzed into 1 assay endpoint. This assay endpoint, ATG_GRE_CIS, was analyzed with bidirectional fitting relative to DMSO as the negative control and baseline of activity. Using a type of inducible reporter, measures of mRNA for gain or loss-of-signal activity can be used to understand the reporter gene at the transcription factor-level as they relate to the gene NR3C1. Furthermore, this assay endpoint can be referred to as a primary readout, because this assay has produced multiple assay endpoints where this one serves a reporter gene function. To generalize the intended target to other relatable targets, this assay endpoint is annotated to the nuclear receptor intended target family, where the subfamily is steroidal.
Human liver HepG2 cells are transiently transfected with multiple reporter transcription units (MRTUs) in 6-well plates using FuGene 6 reagent (Roche; 3 ml FuGene/1 mg DNA). The MRTU constructs are regulated by a cis-regulating element (promoter). […] A major difference between the CIS and TRANS system is that in CIS activities of endogenous TFs are measured, whereas the TRANS assay evaluates changes in activities of exogenous, chimeric NR-Gal4 proteins. […] At the end of 24 hour incubation, total RNA was isolated using TriZol reagent (Invitrogen). The isolated RNA is then reverse-transcribed using oligo(dT) primer and Mo-MLV reverse transcriptase (Invitrogen) with DNAse I (Ambion) treatment for 30 min. The one-tenth of the produced cDNA was amplified by PCR using Taq DNA polymerase (Invitrogen) and two reporter sequence-specific primers. The PCR products were fluorescently labeled by primer extension with 6-arboxyfluorescein (6-FAM) 5'-labeled reporter sequence-specific primer (2 min at 95 C, 20 s at 68 C and 10 min at 72 C) and these products were digested with 5U of HpaI (New England Biolabs) for 2h at 37 C. The fragments were purified using Qiaquick PCR columns (Qiagen), analyzed on an ABI 3130xL genetic analyzer (Applied Biosystems) with peak positions identified by using a set of X-rhodamine (ROX)-labeled MapMarker1000 molecular weight standards (BioVentures). The raw capillary electrophoresis data was processed using Attagraph software (Attagene).
In the case of `N#Cc1ccccc1N`, the outcome is reported as “inactive”. With `CCOP(=S)(OCC)SCSc1cc(Cl)ccc1Cl` the outcome was “inactive”. For `C[C@]12CC[C@@H](O)C[C@@H]1CC[C@@H]1[C@@H]2CC[C@]2(C)C(=O)CC[C@@H]12`, the outcome was “inactive”. For `C=CC(=O)OCC(COC(=O)C=C)(COC(=O)C=C)COC(=O)C=C`, the outcome was “inactive”. For `CCN(CC)C(=O)C(Cl)=C(C)OP(=O)(OC)OC`, the outcome was “inactive”. With `CCOC(=O)OC1=C(c2cc(C)ccc2C)C(=O)NC12CCC(OC)CC2` (stereo not given) the outcome was “inactive”. With `CC[N+](CC)(CC)CC` the outcome was “inactive”. With `CC1CC(=O)O1` (stereo not given) the outcome was “inactive”. In the case of `CCCCS(=O)(=O)Cl`, the outcome is reported as “inactive”. For `CC(C)(C)c1ccccc1O`, the outcome was “inactive”. With `N#Cc1ccncc1` the outcome was “inactive”. In the case of `CC(C)N(C(=O)CCl)c1ccccc1`, the outcome is reported as “inactive”. For `CCCCOP(=O)(CCCC)OCCCC`, the outcome was “inactive”. For `O=C(NC(=O)c1c(F)cccc1F)Nc1cc(Cl)c(OC(F)(F)C(F)C(F)(F)F)cc1Cl` (stereo not given), the outcome was “inactive”. For `Oc1ccc(Cc2ccc(O)cc2)cc1`, the outcome was “inactive”. For `COCCl`, the outcome was “inactive”. In the case of `OC(Cc1ccccc1Cl)(Cn1cncn1)C1(Cl)CC1` (stereo not given), the outcome is reported as “inactive”. For `Clc1cccc(Cl)c1Cl`, the outcome was “inactive”. In the case of `Cl[C@H]1OCCO[C@@H]1Cl`, the outcome is reported as “inactive”. For `CCCCC(CC)C(=O)Cl` (stereo not given), the outcome was “inactive”. For `CCCCCCCCCCBr`, the outcome was “inactive”. In the case of `CN(C)CCN(C)C`, the outcome is reported as “inactive”. In the case of `C=CC(=O)[O][Sn]([CH2]CCC)([CH2]CCC)[CH2]CCC`, the AC50 is reported as 0.412 µM (active). For `C=CC(=O)NC(C)(C)CC(C)=O`, the outcome was “inactive”. For `Clc1cccc(Cl)c1`, the outcome was “inactive”. For `C=CC(F)(C(F)(F)F)C(F)(F)C(F)(F)F` (stereo not given), the outcome was “inactive”. In the case of `NC(=O)CCl`, the outcome is reported as “inactive”. In the case of `CN(C)[C@@H]1C(=O)C(C(N)=O)=C(O)[C@@]2(O)C(=O)C3=C(O)c4c(O)ccc(Cl)c4[C@@](C)(O)[C@H]3C[C@@H]12`, the outcome is reported as “inactive”. In the case of `O=[N+]([O-])c1ccccc1O`, the outcome is reported as “inactive”. For `Cc1ccc2nc3sc(=O)sc3nc2c1`, the AC50 was 41.1 µM (active). With `NC(=O)c1ccc(N)nc1` the outcome was “inactive”. In the case of `Nc1nc(N)nc(Cl)n1`, the outcome is reported as “inactive”. In the case of `CC(C)CC(C)(c1ccc(O)cc1)c1ccc(O)cc1`, the outcome is reported as “inactive”. With `O=C(CBr)c1ccc(O)cc1` the outcome was “inactive”. With `CCCSP(=S)(OCC)Oc1ccc(Cl)cc1Cl` (stereo not given) the outcome was “inactive”. With `C#CCO` the outcome was “inactive”. In the case of `CNC(=O)CSP(=O)(OC)OC`, the outcome is reported as “inactive”. For `BrCCCCBr`, the outcome was “inactive”. With `CCOP(=S)(OCC)OP(=S)(OCC)OCC` the outcome was “inactive”. For `Nc1nc(=S)[nH][nH]1`, the outcome was “inactive”.
